As usually defined, the inhibition is the relative decrease from the control value, in per cent.

Structures are written as SMILES. In all, about 1,300 compounds went through this assay and about 1,200 (92%) were called active.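 Rule for the calls: active = inhibition of the VIM-2 beta-lactamase enzyme above about 11% from the earlier first-round screen (limit read from the data); inactive = the rest.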 The set was probably picked from earlier hits. The list is a sample of the results.

In the experiment the test system is VIM-2 metallo-beta-lactamase (Pseudomonas aeruginosa). Briefly: VIM-2 metallo-beta-lactamase inhibitors, confirmation, biochemical, epi-absorbance, hits shared with IMP-1 screen (AID 2187).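 Note: 0% = VIM-2 with DMSO and 100% = buffer wells without enzyme.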 To be noted: purified VIM-2, nitrocefin hydrolysis, at 5.6 µM, hits give high values.
As for `Cc1cc(OCc2cc(C(=O)O)oc2C)c2c3c(c(=O)oc2c1)CCCC3`, the inhibition was 73.5% (active).
In the case of `Cc1cc(=O)oc2c(C)c(OCC(=O)N3CCN(Cc4ccc5c(c4)OCO5)CC3)ccc12` it was 58.3% (active).
